# Assay results published in publication PMC7862700, “An all-to-all approach to the identification of sequence-specific readers for epigenetic DNA modifications on cytosine”.
# Assays:
# Experiment in all cases: DAPPL (digital affinity profiling via proximity ligation, sequencing); 10 mM Tris-HCl pH 7.5, 50 mM NaCl, 1 mM DTT, 4% glycerol, room temperature, 30 min; GST-TFs on glutathione beads, 16-mer random dsDNA library, 0.1% formaldehyde crosslink after washing; high values mean tight binding
# FLI1 = molecular target: T1, FLI1 (Homo sapiens, UniProt Q01543 1-452); conditions: protein: recombinant; tags: N-terminal GST; dsDNA, one strand shown
# T1 sequence: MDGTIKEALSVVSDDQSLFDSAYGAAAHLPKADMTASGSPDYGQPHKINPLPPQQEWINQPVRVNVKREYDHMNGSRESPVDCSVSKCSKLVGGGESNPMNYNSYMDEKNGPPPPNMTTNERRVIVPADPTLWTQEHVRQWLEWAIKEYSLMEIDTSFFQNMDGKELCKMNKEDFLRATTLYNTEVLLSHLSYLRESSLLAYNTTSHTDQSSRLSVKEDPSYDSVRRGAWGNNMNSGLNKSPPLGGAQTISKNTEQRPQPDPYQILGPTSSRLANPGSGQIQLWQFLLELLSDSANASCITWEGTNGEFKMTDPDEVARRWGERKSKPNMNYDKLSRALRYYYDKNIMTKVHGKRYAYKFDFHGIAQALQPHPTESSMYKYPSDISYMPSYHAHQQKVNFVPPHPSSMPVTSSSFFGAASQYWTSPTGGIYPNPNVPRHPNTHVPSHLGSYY
# Procedure, shortened: (§1)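 GST fusions of human transcription factors were expressed in yeast and captured with glutathione beads. Once given DNA barcodes and pooled alongside a tag-only sample, they were incubated for 30 min at room temperature with 200 nmole of a random double-stranded 16-mer DNA library in Tris/NaCl/DTT/glycerol buffer, then washed, crosslinked (0.1% formaldehyde), proximity-ligated, PCR-amplified and sequenced on an Illumina NextSeq500. The binding signal of each hexamer is its read frequency for a factor divided by its frequency for the tag-only sample.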
# ELK1 = molecular target: T2, ELK1 (Homo sapiens, UniProt P19419 1-428); conditions: protein: recombinant; tags: N-terminal GST; dsDNA, one strand shown
# T2 sequence: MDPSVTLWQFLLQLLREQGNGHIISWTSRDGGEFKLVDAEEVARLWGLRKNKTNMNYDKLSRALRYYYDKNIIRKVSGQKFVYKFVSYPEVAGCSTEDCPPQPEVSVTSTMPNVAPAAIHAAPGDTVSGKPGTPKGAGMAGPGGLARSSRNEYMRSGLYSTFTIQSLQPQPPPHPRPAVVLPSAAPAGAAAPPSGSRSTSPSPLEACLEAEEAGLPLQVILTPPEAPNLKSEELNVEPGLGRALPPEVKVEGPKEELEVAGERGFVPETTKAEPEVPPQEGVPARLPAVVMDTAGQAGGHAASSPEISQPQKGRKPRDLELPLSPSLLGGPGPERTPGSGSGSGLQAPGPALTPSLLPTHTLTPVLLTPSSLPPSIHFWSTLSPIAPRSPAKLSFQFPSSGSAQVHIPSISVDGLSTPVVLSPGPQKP
# Procedure, shortened: as §1
# GABPA = molecular target: T3, GABPA (Homo sapiens, UniProt Q06546 1-454); conditions: protein: recombinant; tags: N-terminal GST; dsDNA, one strand shown
# T3 sequence: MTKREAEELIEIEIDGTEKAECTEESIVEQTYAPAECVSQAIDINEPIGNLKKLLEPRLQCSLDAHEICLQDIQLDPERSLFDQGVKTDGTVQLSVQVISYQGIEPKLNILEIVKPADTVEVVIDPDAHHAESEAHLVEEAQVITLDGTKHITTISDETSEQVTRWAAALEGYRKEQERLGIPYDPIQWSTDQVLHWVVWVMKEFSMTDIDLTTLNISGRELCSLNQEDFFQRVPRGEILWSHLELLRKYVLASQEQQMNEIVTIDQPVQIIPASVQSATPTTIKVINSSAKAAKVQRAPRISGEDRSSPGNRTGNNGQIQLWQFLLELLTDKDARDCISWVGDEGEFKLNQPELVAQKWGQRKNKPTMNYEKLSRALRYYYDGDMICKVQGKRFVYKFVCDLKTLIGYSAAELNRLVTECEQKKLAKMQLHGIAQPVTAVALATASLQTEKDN
# Procedure, shortened: as §1
# ERG = molecular target: T4, ERG (Homo sapiens, UniProt P11308 1-479); conditions: protein: recombinant; tags: N-terminal GST; dsDNA, one strand shown
# T4 sequence: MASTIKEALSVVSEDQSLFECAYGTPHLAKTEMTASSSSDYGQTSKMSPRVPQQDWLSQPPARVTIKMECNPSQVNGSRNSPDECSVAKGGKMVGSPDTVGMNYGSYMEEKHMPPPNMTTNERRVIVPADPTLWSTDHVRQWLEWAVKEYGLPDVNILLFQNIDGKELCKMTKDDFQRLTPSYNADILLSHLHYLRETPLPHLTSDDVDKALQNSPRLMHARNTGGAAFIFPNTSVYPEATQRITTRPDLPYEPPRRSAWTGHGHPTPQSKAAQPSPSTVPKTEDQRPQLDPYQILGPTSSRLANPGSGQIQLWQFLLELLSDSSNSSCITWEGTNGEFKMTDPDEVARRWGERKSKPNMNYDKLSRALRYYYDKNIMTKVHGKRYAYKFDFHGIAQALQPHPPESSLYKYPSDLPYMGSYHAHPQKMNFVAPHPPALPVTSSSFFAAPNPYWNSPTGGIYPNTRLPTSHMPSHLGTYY
# Procedure, shortened: as §1
# ELF1 = ELF1 (Homo sapiens, UniProt P32519 1-619); conditions: protein: recombinant; tags: N-terminal GST; dsDNA, one strand shown
# Procedure, shortened: as §1
# EHF = molecular target: T5, EHF (Homo sapiens, UniProt Q9NZC4 1-300); conditions: protein: recombinant; tags: N-terminal GST; dsDNA, one strand shown
# T5 sequence: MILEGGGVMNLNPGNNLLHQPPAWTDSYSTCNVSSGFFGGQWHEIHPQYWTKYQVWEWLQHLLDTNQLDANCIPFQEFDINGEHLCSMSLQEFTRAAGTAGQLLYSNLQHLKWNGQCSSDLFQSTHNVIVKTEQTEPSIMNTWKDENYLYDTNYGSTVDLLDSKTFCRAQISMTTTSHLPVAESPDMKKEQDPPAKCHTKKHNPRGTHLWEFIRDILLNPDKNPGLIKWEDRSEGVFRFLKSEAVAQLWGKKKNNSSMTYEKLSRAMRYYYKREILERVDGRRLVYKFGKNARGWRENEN
# Procedure, shortened: as §1
# SPI1 = SPI1 (Homo sapiens, UniProt P17947 1-270); conditions: protein: recombinant; tags: N-terminal GST; dsDNA, one strand shown
# Procedure, shortened: as §1
# SPIB = SPIB (Homo sapiens, UniProt Q01892 1-262); conditions: protein: recombinant; tags: N-terminal GST; dsDNA, one strand shown
# Procedure, shortened: as §1
# ELK3 = molecular target: T6, ELK3 (Homo sapiens, UniProt P41970 1-407); conditions: protein: recombinant; tags: N-terminal GST; dsDNA, one strand shown
# T6 sequence: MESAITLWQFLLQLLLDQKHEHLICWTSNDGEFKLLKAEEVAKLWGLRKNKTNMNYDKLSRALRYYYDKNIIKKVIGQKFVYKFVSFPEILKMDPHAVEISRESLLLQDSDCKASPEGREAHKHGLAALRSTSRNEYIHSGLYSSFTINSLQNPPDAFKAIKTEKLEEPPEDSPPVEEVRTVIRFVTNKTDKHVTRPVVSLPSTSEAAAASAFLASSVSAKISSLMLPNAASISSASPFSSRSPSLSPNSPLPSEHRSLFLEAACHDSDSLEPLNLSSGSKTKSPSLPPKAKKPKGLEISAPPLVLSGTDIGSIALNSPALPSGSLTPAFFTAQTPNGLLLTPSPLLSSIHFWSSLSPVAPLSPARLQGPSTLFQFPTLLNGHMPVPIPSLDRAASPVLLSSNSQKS
# Procedure, shortened: as §1
# FEV = molecular target: T7, FEV (Homo sapiens, UniProt Q99581 1-238); conditions: protein: recombinant; tags: N-terminal GST; dsDNA, one strand shown
# T7 sequence: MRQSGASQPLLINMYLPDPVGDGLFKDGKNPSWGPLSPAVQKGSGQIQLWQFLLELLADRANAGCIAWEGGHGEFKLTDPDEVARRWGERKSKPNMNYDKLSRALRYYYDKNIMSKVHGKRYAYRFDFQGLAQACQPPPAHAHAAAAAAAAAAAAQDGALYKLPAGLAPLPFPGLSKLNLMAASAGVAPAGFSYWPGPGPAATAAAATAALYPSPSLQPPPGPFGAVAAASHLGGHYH
# Procedure, shortened: as §1
# ETV5 = ETV5 (Homo sapiens, UniProt P41161 1-510); conditions: protein: recombinant; tags: N-terminal GST; dsDNA, one strand shown
# Procedure, shortened: as §1
# HSF1 = HSF1 (Homo sapiens, UniProt Q00613 1-529); conditions: protein: recombinant; tags: N-terminal GST; chain copies: 3; dsDNA, one strand shown
# Procedure, shortened: as §1
# SPIC = molecular target: T8, SPIC (Homo sapiens, UniProt Q8N5J4 1-248); conditions: protein: recombinant; tags: N-terminal GST; dsDNA, one strand shown
# T8 sequence: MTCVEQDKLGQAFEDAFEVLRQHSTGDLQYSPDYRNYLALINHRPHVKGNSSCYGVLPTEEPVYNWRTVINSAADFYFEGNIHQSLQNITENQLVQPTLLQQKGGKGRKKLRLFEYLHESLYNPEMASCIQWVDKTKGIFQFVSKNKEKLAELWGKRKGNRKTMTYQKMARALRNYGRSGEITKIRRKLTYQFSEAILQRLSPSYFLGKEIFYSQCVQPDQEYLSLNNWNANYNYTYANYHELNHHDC
# Procedure, shortened: as §1
# ELF4 = ELF4 (Homo sapiens, UniProt Q99607 1-663); conditions: protein: recombinant; tags: N-terminal GST; dsDNA, one strand shown
# Procedure, shortened: as §1
# ELK4 = molecular target: T9, ELK4 (Homo sapiens, UniProt P28324-2 1-405); conditions: protein: recombinant; tags: N-terminal GST; dsDNA, one strand shown
# T9 sequence: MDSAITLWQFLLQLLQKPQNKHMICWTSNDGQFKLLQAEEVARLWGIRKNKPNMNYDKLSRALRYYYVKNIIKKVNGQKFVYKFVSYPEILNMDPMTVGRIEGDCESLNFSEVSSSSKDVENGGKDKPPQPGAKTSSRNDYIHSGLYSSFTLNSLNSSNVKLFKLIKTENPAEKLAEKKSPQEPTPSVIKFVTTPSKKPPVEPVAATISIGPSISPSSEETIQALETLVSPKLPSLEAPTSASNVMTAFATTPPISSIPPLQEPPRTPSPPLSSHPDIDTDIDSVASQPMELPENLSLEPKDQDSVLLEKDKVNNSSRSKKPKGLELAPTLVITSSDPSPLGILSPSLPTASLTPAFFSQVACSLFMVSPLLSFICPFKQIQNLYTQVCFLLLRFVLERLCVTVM
# Procedure, shortened: as §1
# ETV2 = molecular target: T10, ETV2 (Homo sapiens, UniProt O00321 1-342); conditions: protein: recombinant; tags: N-terminal GST; dsDNA, one strand shown
# T10 sequence: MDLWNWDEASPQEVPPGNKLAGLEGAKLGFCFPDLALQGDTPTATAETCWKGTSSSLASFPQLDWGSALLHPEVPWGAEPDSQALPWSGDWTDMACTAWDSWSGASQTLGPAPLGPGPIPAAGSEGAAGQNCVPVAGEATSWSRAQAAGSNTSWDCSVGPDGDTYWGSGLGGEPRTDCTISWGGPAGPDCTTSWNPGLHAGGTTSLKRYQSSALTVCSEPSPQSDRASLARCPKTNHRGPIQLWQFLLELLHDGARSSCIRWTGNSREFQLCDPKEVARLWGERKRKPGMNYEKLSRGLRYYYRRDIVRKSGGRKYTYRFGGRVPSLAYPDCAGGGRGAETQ
# Procedure, shortened: as §1
# ELF3 = molecular target: T11, ELF3 (Homo sapiens, UniProt P78545 1-371); conditions: protein: recombinant; tags: N-terminal GST; dsDNA, one strand shown
# T11 sequence: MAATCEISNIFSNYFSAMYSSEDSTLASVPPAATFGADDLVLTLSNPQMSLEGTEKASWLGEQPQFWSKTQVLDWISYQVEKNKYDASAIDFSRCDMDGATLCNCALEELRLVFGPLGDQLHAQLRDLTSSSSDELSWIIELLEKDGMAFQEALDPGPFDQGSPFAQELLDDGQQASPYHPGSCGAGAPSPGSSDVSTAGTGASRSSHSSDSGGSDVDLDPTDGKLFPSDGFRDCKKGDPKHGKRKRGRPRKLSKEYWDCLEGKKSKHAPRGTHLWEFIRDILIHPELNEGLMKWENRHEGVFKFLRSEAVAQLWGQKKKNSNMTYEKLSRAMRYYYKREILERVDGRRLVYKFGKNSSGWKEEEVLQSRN
# Procedure, shortened: as §1
# CRX = CRX (Homo sapiens, UniProt O43186 1-299); conditions: protein: recombinant; tags: N-terminal GST; dsDNA, one strand shown
# Procedure, shortened: as §1
# ETV1 = ETV1 (Homo sapiens, UniProt P50549 1-477); conditions: protein: recombinant; tags: N-terminal GST; dsDNA, one strand shown
# Procedure, shortened: as §1
# Sequence of ETV1 (P50549 whole entry): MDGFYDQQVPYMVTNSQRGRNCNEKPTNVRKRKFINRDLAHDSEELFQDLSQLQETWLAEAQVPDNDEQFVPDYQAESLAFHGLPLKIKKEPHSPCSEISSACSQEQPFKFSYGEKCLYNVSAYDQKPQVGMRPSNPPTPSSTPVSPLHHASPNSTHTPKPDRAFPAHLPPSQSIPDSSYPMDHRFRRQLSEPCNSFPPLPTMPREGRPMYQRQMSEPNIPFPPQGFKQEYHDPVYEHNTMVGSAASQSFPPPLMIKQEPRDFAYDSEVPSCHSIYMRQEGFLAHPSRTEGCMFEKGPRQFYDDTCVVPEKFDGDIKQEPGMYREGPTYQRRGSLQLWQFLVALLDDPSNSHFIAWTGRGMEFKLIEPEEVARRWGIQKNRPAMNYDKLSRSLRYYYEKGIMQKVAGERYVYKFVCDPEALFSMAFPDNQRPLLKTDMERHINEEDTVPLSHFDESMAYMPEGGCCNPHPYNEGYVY
# Sequence of CRX (O43186 whole entry): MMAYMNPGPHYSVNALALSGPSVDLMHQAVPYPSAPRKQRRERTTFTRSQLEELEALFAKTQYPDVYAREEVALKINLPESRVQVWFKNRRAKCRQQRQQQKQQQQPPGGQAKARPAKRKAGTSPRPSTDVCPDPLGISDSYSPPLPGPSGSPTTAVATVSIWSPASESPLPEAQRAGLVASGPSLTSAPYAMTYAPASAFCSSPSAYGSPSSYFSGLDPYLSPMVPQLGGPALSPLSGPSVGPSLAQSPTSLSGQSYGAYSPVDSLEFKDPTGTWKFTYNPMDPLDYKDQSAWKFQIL
# Sequence of HSF1 (Q00613 whole entry): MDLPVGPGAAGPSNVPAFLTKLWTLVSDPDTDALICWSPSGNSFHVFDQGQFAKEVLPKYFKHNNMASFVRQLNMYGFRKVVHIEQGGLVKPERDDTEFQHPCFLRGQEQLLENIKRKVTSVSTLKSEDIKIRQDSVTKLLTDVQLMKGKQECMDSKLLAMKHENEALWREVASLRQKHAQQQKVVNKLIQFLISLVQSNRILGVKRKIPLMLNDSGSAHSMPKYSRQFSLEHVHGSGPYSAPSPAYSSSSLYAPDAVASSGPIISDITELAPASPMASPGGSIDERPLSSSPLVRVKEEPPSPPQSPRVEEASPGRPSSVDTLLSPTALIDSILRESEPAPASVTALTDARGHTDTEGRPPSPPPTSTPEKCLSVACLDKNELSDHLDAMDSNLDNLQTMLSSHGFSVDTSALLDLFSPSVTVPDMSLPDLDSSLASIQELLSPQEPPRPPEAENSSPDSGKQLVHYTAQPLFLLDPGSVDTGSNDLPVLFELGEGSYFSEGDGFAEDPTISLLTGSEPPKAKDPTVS
# Sequence of ELF1 (P32519 whole entry): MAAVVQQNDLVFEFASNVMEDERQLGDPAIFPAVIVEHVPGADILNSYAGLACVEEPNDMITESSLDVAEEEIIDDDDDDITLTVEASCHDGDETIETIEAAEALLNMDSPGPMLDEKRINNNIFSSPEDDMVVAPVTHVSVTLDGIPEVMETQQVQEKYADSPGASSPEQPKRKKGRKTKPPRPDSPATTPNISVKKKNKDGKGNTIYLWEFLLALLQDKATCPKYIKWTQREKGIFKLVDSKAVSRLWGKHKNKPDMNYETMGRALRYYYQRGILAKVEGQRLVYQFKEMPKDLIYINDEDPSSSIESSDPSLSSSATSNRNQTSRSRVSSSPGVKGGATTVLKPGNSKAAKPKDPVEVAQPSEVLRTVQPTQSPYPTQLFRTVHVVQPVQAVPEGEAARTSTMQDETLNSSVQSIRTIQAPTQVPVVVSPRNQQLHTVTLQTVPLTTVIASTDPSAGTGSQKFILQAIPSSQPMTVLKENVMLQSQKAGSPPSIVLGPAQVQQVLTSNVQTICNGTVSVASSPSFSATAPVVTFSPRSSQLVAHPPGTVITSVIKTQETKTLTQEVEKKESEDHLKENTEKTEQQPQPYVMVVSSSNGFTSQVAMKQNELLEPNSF
# Sequence of SPIB (Q01892 whole entry): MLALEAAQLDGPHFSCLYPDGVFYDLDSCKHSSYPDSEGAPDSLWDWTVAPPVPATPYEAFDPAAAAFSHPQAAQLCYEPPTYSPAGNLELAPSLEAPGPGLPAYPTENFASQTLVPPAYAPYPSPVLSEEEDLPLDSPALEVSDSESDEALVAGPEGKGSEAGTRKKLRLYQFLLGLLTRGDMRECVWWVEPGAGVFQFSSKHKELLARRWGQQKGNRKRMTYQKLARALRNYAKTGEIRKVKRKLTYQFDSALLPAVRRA
# Sequence of ELF4 (Q99607 whole entry): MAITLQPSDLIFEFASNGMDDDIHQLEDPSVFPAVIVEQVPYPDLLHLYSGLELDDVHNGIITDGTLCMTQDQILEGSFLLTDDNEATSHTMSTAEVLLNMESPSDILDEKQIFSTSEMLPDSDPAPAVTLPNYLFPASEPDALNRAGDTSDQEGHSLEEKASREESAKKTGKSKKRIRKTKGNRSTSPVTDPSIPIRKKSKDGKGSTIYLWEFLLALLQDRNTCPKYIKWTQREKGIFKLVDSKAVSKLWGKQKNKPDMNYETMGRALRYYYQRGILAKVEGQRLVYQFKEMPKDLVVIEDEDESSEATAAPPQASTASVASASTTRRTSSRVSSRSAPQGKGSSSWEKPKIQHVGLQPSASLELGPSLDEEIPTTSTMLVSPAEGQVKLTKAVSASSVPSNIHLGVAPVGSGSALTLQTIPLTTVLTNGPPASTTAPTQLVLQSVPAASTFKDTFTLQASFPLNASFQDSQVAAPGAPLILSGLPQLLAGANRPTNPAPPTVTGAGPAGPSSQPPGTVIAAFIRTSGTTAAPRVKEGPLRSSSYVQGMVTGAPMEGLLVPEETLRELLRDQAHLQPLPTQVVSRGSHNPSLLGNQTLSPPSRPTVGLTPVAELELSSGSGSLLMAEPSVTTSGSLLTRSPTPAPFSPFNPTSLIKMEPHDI
# Sequence of ETV5 (P41161 whole entry): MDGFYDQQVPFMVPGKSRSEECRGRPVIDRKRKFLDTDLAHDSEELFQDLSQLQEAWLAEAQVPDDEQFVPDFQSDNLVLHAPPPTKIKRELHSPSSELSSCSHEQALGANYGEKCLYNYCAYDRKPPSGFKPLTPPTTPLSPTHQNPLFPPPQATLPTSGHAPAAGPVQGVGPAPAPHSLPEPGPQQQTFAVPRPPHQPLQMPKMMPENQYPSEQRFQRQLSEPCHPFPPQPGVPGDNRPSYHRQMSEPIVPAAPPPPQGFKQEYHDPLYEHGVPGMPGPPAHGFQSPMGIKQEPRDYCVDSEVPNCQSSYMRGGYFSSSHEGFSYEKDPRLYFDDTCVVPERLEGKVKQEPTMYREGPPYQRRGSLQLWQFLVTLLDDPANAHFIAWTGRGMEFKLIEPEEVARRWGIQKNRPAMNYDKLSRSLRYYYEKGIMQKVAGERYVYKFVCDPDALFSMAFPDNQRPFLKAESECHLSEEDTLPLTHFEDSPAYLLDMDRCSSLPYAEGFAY
sequence,measurement,setting,value
CTAACA,binding signal,FLI1,"1.28 fold enrichment (6-mer frequency, TF over GST control)"
same,binding signal,ELK1,"1.24 fold enrichment (6-mer frequency, TF over GST control)"
same,binding signal,GABPA,"1.16 fold enrichment (6-mer frequency, TF over GST control)"
same,binding signal,ERG,"1.21 fold enrichment (6-mer frequency, TF over GST control)"
same,binding signal,ELF1,"1.25 fold enrichment (6-mer frequency, TF over GST control)"
same,binding signal,EHF,"1.21 fold enrichment (6-mer frequency, TF over GST control)"
same,binding signal,SPI1,"1.24 fold enrichment (6-mer frequency, TF over GST control)"
same,binding signal,SPIB,"1.17 fold enrichment (6-mer frequency, TF over GST control)"
same,binding signal,ELK3,"1.15 fold enrichment (6-mer frequency, TF over GST control)"
same,binding signal,FEV,"1.2 fold enrichment (6-mer frequency, TF over GST control)"
same,binding signal,ETV5,"1.26 fold enrichment (6-mer frequency, TF over GST control)"
same,binding signal,HSF1,"1.08 fold enrichment (6-mer frequency, TF over GST control)"
same,binding signal,SPIC,"1.26 fold enrichment (6-mer frequency, TF over GST control)"
same,binding signal,ELF4,"1.2 fold enrichment (6-mer frequency, TF over GST control)"
same,binding signal,ELK4,"1.17 fold enrichment (6-mer frequency, TF over GST control)"
same,binding signal,ETV2,"1.21 fold enrichment (6-mer frequency, TF over GST control)"
same,binding signal,ELF3,"1.28 fold enrichment (6-mer frequency, TF over GST control)"
same,binding signal,CRX,"1.2 fold enrichment (6-mer frequency, TF over GST control)"
same,binding signal,ETV1,"1.15 fold enrichment (6-mer frequency, TF over GST control)"
